# Results as given in ChEMBL document CHEMBL3988442, “University of Dundee, Small-Polar-MMV Screening Library” (2021).
# For some assays here: Results with a measured potency or affinity are listed apart.
# Columns and labels:
# Set-up in all cases: scale not given: direction of the effect not stated beside the values
# [1] = target: Protein translocase subunit SecA (Escherichia coli (strain K12)) (UniProt P10408); assay: Assay to Identify E. coli SecA ATPase Inhibitors; format: functional; conditions: 30 µM
# [2] = target: T1, Ubiquitin-activating enzyme e1, putative (Leishmania donovani (strain BPK282A1)) (UniProt E9BSI1); assay: Leishmania donovani Ubiquitin Activating Enzyme (LdE1); format: functional; conditions: 30 µM
# T1 sequence (whole entry): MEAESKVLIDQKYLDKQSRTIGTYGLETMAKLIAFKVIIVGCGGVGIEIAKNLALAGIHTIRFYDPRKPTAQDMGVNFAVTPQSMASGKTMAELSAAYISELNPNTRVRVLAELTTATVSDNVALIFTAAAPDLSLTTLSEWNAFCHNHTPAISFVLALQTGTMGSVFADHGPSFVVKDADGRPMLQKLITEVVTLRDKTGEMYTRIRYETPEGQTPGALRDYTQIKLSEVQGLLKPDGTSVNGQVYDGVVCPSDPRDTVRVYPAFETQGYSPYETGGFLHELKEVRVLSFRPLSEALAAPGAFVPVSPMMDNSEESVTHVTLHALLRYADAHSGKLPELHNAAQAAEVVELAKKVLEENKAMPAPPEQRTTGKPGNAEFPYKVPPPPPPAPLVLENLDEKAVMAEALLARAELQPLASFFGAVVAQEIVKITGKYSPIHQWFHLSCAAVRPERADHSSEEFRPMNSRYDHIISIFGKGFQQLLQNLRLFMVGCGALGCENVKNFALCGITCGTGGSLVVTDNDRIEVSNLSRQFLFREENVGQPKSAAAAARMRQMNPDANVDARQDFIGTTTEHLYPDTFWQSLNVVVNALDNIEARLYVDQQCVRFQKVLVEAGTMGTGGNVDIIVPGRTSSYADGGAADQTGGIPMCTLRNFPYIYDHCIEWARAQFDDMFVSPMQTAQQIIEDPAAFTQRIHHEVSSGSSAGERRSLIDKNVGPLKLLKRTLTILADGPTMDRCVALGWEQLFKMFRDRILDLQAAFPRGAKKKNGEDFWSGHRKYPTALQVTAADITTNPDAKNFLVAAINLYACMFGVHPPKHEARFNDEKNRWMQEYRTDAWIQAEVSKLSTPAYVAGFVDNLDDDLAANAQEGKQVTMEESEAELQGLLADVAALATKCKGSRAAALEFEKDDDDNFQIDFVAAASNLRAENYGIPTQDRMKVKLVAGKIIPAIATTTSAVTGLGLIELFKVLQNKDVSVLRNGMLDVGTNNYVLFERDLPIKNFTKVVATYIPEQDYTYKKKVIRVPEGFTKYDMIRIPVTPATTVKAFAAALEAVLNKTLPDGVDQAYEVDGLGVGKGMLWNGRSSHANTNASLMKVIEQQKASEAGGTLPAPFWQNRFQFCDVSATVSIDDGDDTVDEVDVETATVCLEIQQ
# [3] = target: AMP-activated protein kinase, AMPK (Homo sapiens) (UniProt P54646+O43741+P54619+Q9UGJ0+Q9Y478+Q13131+Q9UGI9); assay: AMP-dependent Kinase enzyme assay. An in vitro enzyme assay that detects ADP turnover that is directly proportional to AMPK activity. This uses naive AMPK that is activated during the assay with MK-8722; format: functional; conditions: 30 µM
# [4] = target: Sialic acid-binding Ig-like lectin 9 (Homo sapiens) (UniProt Q9Y336); assay: Hs-Siglec9 ALPHAscreen SOP 20170721; conditions: 10 µM
# Trypanosoma cruzi = assay: Trypanosoma cruzi phosphomannomutase and mannose-1-phosphate guanylyltransferase assay; format: functional; conditions: 10 µM
# [5] = target: T2, Arginase-2, mitochondrial (Homo sapiens) (UniProt P78540); assay: in vitro enzyme assay to detect the production of urea directly proportional to the activity of Arginase II; format: functional; conditions: 33.3 µM; also: in the data most compounds retested in dose-response had high values
# T2 sequence (whole entry): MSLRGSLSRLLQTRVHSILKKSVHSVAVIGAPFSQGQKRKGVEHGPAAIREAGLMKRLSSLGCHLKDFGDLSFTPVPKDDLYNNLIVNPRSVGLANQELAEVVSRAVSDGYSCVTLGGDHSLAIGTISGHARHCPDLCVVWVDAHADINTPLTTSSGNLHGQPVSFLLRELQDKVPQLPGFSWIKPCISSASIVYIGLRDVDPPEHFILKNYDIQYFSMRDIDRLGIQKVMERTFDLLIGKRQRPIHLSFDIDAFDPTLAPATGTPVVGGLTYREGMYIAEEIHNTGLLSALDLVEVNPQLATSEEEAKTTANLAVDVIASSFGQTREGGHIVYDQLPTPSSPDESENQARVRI
# [6] = target: T3, Proteasome subunit beta (Trypanosoma cruzi) (UniProt O96673); assay: Trypanosoma cruzi proteasome chymotrypsin-like activity (TcProtChymo) assay.; also: in the data most compounds retested in dose-response had high values; format: functional; conditions: 9.37 µM
# T3 sequence (whole entry): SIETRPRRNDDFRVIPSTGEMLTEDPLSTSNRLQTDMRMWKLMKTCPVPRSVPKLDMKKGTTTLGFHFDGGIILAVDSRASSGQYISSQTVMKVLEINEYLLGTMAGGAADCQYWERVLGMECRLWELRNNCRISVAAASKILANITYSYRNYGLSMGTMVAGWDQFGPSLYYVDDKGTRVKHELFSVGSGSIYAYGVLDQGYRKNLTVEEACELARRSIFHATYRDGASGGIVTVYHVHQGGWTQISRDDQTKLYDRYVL
# Homo sapiens = organism: Homo sapiens; assay: To identify inhibition of the IFN signalling (Jak-Stat) pathway via expression of an eGFP reporter gene under the control of an IFN-stimulated response element (ISRE) containing MxA promoter.; format: functional; conditions: 30 µM
# [7] = target: T4, Tyrosyl-tRNA synthetase, putative (Trypanosoma cruzi (strain CL Brener)) (UniProt Q4DSP6); assay: Trypanosoma cruzi tyrosyl tRNA synthetase (TcYRS) _High Tyrosine SOP; format: functional; conditions: 30 µM; also: in the data most compounds retested in dose-response had high values
# T4 sequence (whole entry): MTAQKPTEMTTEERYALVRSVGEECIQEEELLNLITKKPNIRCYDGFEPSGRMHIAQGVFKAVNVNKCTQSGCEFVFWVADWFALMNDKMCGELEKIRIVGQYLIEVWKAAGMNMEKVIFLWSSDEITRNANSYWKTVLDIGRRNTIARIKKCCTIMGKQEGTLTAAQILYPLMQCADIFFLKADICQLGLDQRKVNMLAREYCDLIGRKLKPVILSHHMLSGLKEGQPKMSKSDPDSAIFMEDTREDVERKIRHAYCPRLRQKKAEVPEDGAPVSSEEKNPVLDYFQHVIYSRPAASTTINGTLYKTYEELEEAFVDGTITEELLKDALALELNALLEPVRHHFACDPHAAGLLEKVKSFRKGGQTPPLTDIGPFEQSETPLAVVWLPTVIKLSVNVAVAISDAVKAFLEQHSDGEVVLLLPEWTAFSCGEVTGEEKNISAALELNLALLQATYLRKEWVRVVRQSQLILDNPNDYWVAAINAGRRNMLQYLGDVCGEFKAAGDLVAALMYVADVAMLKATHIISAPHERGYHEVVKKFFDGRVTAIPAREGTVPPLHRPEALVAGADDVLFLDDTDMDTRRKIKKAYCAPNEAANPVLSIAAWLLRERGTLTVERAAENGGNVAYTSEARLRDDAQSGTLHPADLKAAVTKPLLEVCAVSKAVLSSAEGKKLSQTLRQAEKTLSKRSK
# [8] = target: T4, Tyrosyl-tRNA synthetase, putative (Trypanosoma cruzi (strain CL Brener)); assay: Trypanosoma cruzi tyrosyl tRNA synthetase (TcYRS) SOP; format: functional; conditions: 30 µM
# [9] = target: Chromo domain-containing protein 1 (Saccharomyces cerevisiae (strain ATCC 204508 / S288c) (Baker's yeast)) (UniProt P32657); assay: ScCHD-1 Enzyme Inhibition Assay; format: functional; conditions: 30 µM; also: in the data most compounds retested in dose-response had high values
# Chain of Chromo domain-containing protein 1 (Saccharomyces cerevisiae (strain ATCC 204508 / S288c) (Baker's yeast)) (P32657 whole entry, the tested form may be a part): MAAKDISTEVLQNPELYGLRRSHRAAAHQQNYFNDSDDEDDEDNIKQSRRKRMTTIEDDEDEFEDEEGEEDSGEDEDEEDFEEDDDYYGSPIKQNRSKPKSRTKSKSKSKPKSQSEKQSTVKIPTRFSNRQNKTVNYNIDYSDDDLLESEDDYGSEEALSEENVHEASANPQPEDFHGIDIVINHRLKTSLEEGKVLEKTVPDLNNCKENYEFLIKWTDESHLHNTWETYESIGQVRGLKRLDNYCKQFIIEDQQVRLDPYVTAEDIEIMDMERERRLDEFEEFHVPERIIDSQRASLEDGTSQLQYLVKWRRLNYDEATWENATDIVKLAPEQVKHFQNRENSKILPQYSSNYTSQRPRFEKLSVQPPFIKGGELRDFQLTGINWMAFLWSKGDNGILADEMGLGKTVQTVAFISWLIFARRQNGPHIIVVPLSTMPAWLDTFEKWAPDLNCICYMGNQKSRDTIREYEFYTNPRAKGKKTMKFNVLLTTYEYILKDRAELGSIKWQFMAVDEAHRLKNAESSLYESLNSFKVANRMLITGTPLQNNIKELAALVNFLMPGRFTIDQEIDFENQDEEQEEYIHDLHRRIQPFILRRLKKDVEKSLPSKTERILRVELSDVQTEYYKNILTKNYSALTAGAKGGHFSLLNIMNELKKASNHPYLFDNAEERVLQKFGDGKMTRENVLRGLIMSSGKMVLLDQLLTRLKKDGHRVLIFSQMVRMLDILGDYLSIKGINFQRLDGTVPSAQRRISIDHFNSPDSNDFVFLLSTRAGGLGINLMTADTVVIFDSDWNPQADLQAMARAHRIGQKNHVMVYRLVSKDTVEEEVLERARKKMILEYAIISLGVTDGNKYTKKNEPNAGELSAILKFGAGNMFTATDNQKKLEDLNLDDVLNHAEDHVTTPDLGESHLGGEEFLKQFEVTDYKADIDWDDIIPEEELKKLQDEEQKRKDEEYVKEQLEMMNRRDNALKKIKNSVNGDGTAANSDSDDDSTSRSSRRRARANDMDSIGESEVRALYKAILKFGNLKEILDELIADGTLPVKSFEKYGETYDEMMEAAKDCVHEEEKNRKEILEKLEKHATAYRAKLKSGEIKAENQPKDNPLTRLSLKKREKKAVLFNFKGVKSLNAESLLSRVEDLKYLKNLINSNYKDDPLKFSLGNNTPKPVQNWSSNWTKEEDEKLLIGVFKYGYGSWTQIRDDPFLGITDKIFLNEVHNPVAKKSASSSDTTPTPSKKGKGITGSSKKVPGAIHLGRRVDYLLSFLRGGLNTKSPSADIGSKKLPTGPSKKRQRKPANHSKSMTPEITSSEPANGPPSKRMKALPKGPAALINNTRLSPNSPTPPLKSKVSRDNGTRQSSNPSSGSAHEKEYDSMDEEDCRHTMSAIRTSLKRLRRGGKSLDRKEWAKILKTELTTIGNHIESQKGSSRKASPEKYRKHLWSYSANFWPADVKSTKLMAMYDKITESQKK
# Chain of Protein translocase subunit SecA (Escherichia coli (strain K12)) (P10408 whole entry): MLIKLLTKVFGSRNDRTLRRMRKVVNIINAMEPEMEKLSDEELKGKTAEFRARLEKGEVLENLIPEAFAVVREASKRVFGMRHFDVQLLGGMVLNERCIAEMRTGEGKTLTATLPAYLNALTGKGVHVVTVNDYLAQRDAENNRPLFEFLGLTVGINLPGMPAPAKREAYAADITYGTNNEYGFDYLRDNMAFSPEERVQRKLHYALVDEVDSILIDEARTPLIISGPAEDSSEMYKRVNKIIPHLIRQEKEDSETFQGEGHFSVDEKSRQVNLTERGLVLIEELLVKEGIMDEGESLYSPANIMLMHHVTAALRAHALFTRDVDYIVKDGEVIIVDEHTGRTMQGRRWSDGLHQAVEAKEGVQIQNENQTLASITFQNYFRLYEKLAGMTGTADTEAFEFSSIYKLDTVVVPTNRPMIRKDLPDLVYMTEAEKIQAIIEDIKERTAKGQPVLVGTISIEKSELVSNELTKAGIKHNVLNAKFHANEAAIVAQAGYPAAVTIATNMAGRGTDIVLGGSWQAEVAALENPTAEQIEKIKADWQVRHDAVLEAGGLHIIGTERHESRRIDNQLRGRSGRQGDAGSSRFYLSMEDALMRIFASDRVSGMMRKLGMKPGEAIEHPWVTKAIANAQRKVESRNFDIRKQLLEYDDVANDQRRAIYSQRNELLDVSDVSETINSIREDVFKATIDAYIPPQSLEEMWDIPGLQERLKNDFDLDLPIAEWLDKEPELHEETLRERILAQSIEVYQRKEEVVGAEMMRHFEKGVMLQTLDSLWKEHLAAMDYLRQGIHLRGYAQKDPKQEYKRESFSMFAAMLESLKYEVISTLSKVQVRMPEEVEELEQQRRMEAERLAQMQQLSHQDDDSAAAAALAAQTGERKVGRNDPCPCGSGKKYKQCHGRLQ
# Chain of Sialic acid-binding Ig-like lectin 9 (Homo sapiens) (Q9Y336 whole entry): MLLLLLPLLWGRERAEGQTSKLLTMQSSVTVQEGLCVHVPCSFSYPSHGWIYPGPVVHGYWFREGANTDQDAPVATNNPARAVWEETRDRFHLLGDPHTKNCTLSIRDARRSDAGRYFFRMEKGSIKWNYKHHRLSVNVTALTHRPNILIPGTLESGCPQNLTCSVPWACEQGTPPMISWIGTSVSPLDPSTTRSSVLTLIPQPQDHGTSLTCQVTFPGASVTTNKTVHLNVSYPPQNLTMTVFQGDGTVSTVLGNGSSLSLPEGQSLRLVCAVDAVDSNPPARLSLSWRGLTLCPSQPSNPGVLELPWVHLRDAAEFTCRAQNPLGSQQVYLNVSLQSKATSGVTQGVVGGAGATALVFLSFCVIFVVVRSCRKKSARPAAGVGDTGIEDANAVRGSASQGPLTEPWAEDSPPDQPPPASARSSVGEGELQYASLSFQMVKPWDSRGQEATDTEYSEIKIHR
compound,measurement,setting,value
Cc1cc(S(=O)(=O)N2CCCc3cc(F)cc(F)c32)sc1C(=O)O,Percent Effect,[1],-9.52%
same,Percent Effect,[2],-2.67%
same,Percent Effect,[3],2.83%
same,Percent Effect,[4],0.801%
same,Percent Effect,Trypanosoma cruzi,-6.33%
same,Percent Effect,[5],-2.6%
same,Percent Effect,[6],9.59%
same,Percent Effect,Homo sapiens,7.51%
same,Percent Effect,[7],-14.8%
same,Percent Effect,[8],-18.5%
same,Percent Effect,[9],-5.34%
Cc1nc(COC[C@@H]2CC[C@H]3[C@H](CCN3S(C)(=O)=O)O2)cs1,Percent Effect,[1],1.19%
same,Percent Effect,[2],8.11%
same,Percent Effect,[3],-0.571%
same,Percent Effect,[4],-10.8%
same,Percent Effect,Trypanosoma cruzi,-6.94%
same,Percent Effect,[5],7.96%
same,Percent Effect,[6],23.4%
same,Percent Effect,Homo sapiens,8.05%
same,Percent Effect,[7],6.49%
same,Percent Effect,[8],10.3%
same,Percent Effect,[9],0.52%
Cc1cnn(CC2CCCCN2C(=O)c2ccc3[nH]nnc3c2)c1 (stereo not given),Percent Effect,[1],-3.72%
same,Percent Effect,[2],13%
same,Percent Effect,[3],5.5%
same,Percent Effect,[4],1.47%
same,Percent Effect,Trypanosoma cruzi,-2.25%
same,Percent Effect,[5],2.32%
same,Percent Effect,[6],14.3%
same,Percent Effect,Homo sapiens,22.2%
same,Percent Effect,[7],6.67%
same,Percent Effect,[8],9.41%
same,Percent Effect,[9],-11.2%
Cc1ccc(-c2cc(N)c(=O)n(CC(=O)NCC3CC3)n2)s1,Percent Effect,[1],-3.74%
same,Percent Effect,[2],6.76%
same,Percent Effect,[3],19.9%
same,Percent Effect,[4],2.48%
same,Percent Effect,Trypanosoma cruzi,-0.395%
same,Percent Effect,[5],-5.8%
same,Percent Effect,[6],9.2%
same,Percent Effect,Homo sapiens,11.4%
same,Percent Effect,[7],1.07%
same,Percent Effect,[8],9.09%
same,Percent Effect,[9],-14.1%
COCc1noc(-c2ccc(N(C)Cc3cc(C)no3)nc2)n1,Percent Effect,[1],-1.27%
same,Percent Effect,[2],0%
same,Percent Effect,[3],-1.25%
same,Percent Effect,[4],9.06%
same,Percent Effect,Trypanosoma cruzi,5.79%
same,Percent Effect,[5],10.9%
same,Percent Effect,[6],6.9%
same,Percent Effect,Homo sapiens,17.1%
same,Percent Effect,[7],5.82%
same,Percent Effect,[8],7.32%
same,Percent Effect,[9],-6.04%
CC(C)(CO)NC(=O)C1CCC(=O)N(Cc2ccc(Cl)cc2)C1 (stereo not given),Percent Effect,[1],-3.58%
same,Percent Effect,[2],1.39%
same,Percent Effect,[3],10.2%
same,Percent Effect,[4],1.15%
same,Percent Effect,Trypanosoma cruzi,-1.26%
same,Percent Effect,[5],-3.09%
same,Percent Effect,[6],2.81%
same,Percent Effect,Homo sapiens,-9.87%
same,Percent Effect,[7],-3.16%
same,Percent Effect,[8],0%
same,Percent Effect,[9],0.1%
Cc1cc(C)c(CNC(=O)NCCOc2ccc3c(c2)CCC3)c(=O)[nH]1,Percent Effect,[1],-3.48%
same,Percent Effect,[2],-5.26%
same,Percent Effect,[3],0.256%
same,Percent Effect,[4],7.3%
same,Percent Effect,Trypanosoma cruzi,9.96%
same,Percent Effect,[5],0.383%
same,Percent Effect,[6],0%
same,Percent Effect,Homo sapiens,3.96%
same,Percent Effect,[7],1.47%
same,Percent Effect,[8],0%
same,Percent Effect,[9],3.04%
CCn1cnnc1C1CCN(C(=O)c2ccccc2OC)CC1,Percent Effect,[1],-2.76%
same,Percent Effect,[2],7.79%
same,Percent Effect,[3],12.8%
same,Percent Effect,[4],2.75%
same,Percent Effect,Trypanosoma cruzi,-4.68%
same,Percent Effect,[5],-2.13%
same,Percent Effect,[6],6.42%
same,Percent Effect,Homo sapiens,25.9%
same,Percent Effect,[7],4.85%
same,Percent Effect,[8],7.32%
same,Percent Effect,[9],-3.6%
CCc1nnc2n1CC(CNCc1ccncc1)CC2 (stereo not given),Percent Effect,[1],1.7%
same,Percent Effect,[2],4.17%
same,Percent Effect,[3],-9.25%
same,Percent Effect,[4],-5.88%
same,Percent Effect,Trypanosoma cruzi,-3.6%
same,Percent Effect,[5],5.3%
same,Percent Effect,[6],19.6%
same,Percent Effect,Homo sapiens,-6.46%
same,Percent Effect,[7],5.26%
same,Percent Effect,[8],0%
same,Percent Effect,[9],-3.45%
Cn1nc(CNC(=O)C2CCCC2)cc1C1CC1,Percent Effect,[1],-6.17%
same,Percent Effect,[2],10.4%
same,Percent Effect,[3],-2.49%
same,Percent Effect,[4],-7.84%
same,Percent Effect,Trypanosoma cruzi,5.23%
same,Percent Effect,[5],-0.645%
same,Percent Effect,[6],2.79%
same,Percent Effect,Homo sapiens,6.93%
same,Percent Effect,[7],0%
same,Percent Effect,[8],16.7%
same,Percent Effect,[9],-8.08%
